# Experimental data taken from the supplement of paper PMC8728848.
# The full list was thinned out, with the strongest signals kept by preference.
# B1: Pa IMPa (Pseudomonas aeruginosa), Q9I5W4 (protein)
# chain: MSLSTTAFPSLQGENMSRSPIPRHRALLAGFCLAGALSAQAATQEEILDAALVSGDSSQLTDSHLVALRLQQQVERIRQTRTQLLDGLYQNLSQAYDPGAASMWVLPANPDNTLPFLIGDKGRVLASLSLEAGGRGLAYGTNVLTQLSGTNAAHAPLLKRAVQWLVNGDPGAATAKDFKVSVVGVDKTAALNGLKSAGLQPADAACNALTDASCASTSKLLVLGNGASAASLSATVRARLQAGLPILFVHTNGWNQSSTGQQILAGLGLQEGPYGGNYWDKDRVPSSRTRTRSVELGGAYGQDPALVQQIVDGSWRTDYDWSKCTSYVGRTTCDDVPGLSDFSKRVDVLKGALDAYNQKAQNLFALPGTTSLRLWLLWADAVRQNIRYPMDKAADTARFQETFVADAIVGYVREAGAAQKELGSYAGQRQQSMPVSGSEETLTLTLPSAQGFTAIGRMAAPGKRLSIRIEDAGQASLAVGLNTQRIGSTRLWNTRQYDRPRFLKSPDIKLQANQSVALVSPYGGLLQLVYSGATPGQTVTVKVTGAASQPFLDIQPGEDSSQAIADFIQALDADKADWLEIRSGSVEVHAKVEKVRGSIDKDYGGDVQRFIRELNEVFIDDAYTLAGFAIPNQAKTPAIQQECAARGWDCDSETLHKLPGTQHINVDQYAQCGGGCSGNPYDQTWGLNPRGWGESHELGHNLQVNRLKVYGGRSGEISNQIFPLHKDWRVLREFGQNLDDTRVNYRNAYNLIVAGRAEADPLAGVYKRLWEDPGTYALNGERMAFYTQWVHYWADLKNDPLQGWDIWTLLYLHQRQVDKSDWDANKAALGYGTYAQRPGNSGDASSTDGNDNLLLGLSWLTQRDQRPTFALWGIRTSAAAQAQVAAYGFAEQPAFFYANNRTNEYSTVKLLDMSQGSPAWPFP
# Experiments:
# Assay in all cases: glycan array binding signal (z-score within array); higher = stronger binding
# Conditions in all cases: glycan notation: IUPAC condensed, linker removed
# [1] = target: Fuc(a1-2)Gal(b1-3)GlcNAc
# Method in brief: (§1)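 From the Consortium for Functional Glycomics database, 3228 arrays were curated, keeping only those whose protein sequence was available. Binding is given as a within-array Z-score averaged across arrays sharing a protein sequence and across linkers. Negative Z-scores can be read as non-binding.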
# [2] = target: Fuc(a1-2)Gal(b1-3)GlcNAc6S
# Method in brief: as §1
# [3] = target: Fuc(a1-2)Gal(b1-3)[Fuc(a1-4)]GlcNAc
# Method in brief: as §1
# [4] = target: Fuc(a1-2)Gal6S(b1-3)GlcNAc
# Method in brief: as §1
# [5] = target: Fuc(a1-2)Gal6S(b1-3)GlcNAc6S
# Method in brief: as §1
# [6] = target: Fuc(a1-2)[GalNAc(a1-3)]Gal(b1-3)GlcNAc(b1-3)GalNAc
# Method in brief: as §1
# [7] = target: Fuc(a1-3)[Gal(b1-4)]GlcNAc6S
# Method in brief: as §1
# [8] = target: Fuc(a1-3)[Gal3S(b1-4)]Glc
# Method in brief: as §1
# [9] = target: Fuc(a1-3)[Gal3S(b1-4)]GlcNAc
# Method in brief: as §1
# [10] = target: Gal(a1-3)Gal
# Method in brief: as §1
# [11] = target: Gal(a1-3)Gal(b1-3)GlcNAc(b1-2)Man
# Method in brief: as §1
# [12] = target: Gal(b1-2)Gal
# Method in brief: as §1
# [13] = target: Gal(b1-3)GlcNAc(a1-3)Gal(b1-4)GlcNAc
# Method in brief: as §1
# [14] = target: Gal(b1-3)GlcNAc(b1-2)[Gal(b1-3)GlcNAc(b1-6)]Man(a1-6)[Gal(b1-3)GlcNAc(b1-2)Man(a1-3)]Man(b1-4)GlcNAc(b1-4)GlcNAc
# Method in brief: as §1
# [15] = target: Gal(b1-3)GlcNAc(b1-3)Gal(b1-4)Glc
# Method in brief: as §1
# [16] = target: Gal(b1-3)GlcNAc(b1-3)Gal(b1-4)GlcNAc(b1-2)[Gal(b1-3)GlcNAc(b1-3)Gal(b1-4)GlcNAc(b1-6)]Man(a1-6)[Gal(b1-3)GlcNAc(b1-3)Gal(b1-4)GlcNAc(b1-2)Man(a1-3)]Man(b1-4)GlcNAc(b1-4)[Fuc(a1-6)]GlcNAc
# Method in brief: as §1
# [17] = target: Gal(b1-4)GlcNAc(b1-2)Man(a1-3)[Gal(b1-4)GlcNAc(b1-2)Man(a1-6)][GlcNAc(b1-4)]Man(b1-4)GlcNAc(b1-4)[Fuc(a1-6)]GlcNAc
# Method in brief: as §1
# [18] = target: Gal(b1-4)GlcNAc(b1-3)Gal(b1-4)GlcNAc(b1-3)Gal(b1-4)GlcNAc
# Method in brief: as §1
# [19] = target: Gal(b1-4)GlcNAc(b1-3)Gal(b1-4)GlcNAc(b1-3)Gal(b1-4)GlcNAc(b1-3)Gal(b1-4)GlcNAc(b1-3)Gal(b1-4)GlcNAc(b1-2)Man(a1-3)[Gal(b1-4)GlcNAc(b1-3)Gal(b1-4)GlcNAc(b1-3)Gal(b1-4)GlcNAc(b1-3)Gal(b1-4)GlcNAc(b1-3)Gal(b1-4)GlcNAc(b1-2)Man(a1-6)]Man(b1-4)GlcNAc(b1-4)GlcNAc
# Method in brief: as §1
# [20] = target: Gal(b1-4)GlcNAc(b1-6)Gal(b1-4)GlcNAc
# Method in brief: as §1
# [21] = target: Gal6S(b1-3)GlcNAc
# Method in brief: as §1
# [22] = target: GalNAc(b1-4)GlcNAc
# Method in brief: as §1
# [23] = target: GalNAc(b1-4)GlcNAc(b1-2)Man
# Method in brief: as §1
# [24] = target: GalNAc(b1-4)GlcNAc(b1-3)GalNAc(b1-4)GlcNAc
# Method in brief: as §1
# [25] = target: GalNAc4S6S(b1-4)GlcNAc
# Method in brief: as §1
# [26] = target: Glc(a1-4)Glc(a1-4)Glc(a1-4)Glc
# Method in brief: as §1
# [27] = target: Glc(a1-6)Glc(a1-6)Glc(a1-6)Glc
# Method in brief: as §1
# [28] = target: Glc(b1-6)Glc
# Method in brief: as §1
# [29] = target: GlcNAc(a1-4)Gal(b1-4)GalNAc
# Method in brief: as §1
# [30] = target: GlcNAc(a1-4)Gal(b1-4)GlcNAc
# Method in brief: as §1
# [31] = target: GlcNAc(a1-4)Gal(b1-4)GlcNAc(b1-3)Gal(b1-4)GlcNAc
# Method in brief: as §1
# [32] = target: GlcNAc(b1-2)[GlcNAc(b1-4)]Man(a1-3)[GlcNAc(b1-4)][GlcNAc(b1-2)[GlcNAc(b1-6)]Man(a1-6)]Man(b1-4)GlcNAc(b1-4)[Fuc(a1-6)]GlcNAc
# Method in brief: as §1
# [33] = target: GlcNAc(b1-3)Fuc
# Method in brief: as §1
# [34] = target: GlcNAc(b1-3)Gal(b1-4)Glc
# Method in brief: as §1
# [35] = target: GlcNAc(b1-3)Gal(b1-4)GlcNAc(b1-3)Gal(b1-4)GlcNAc(b1-2)Man(a1-3)[GlcNAc(b1-3)Gal(b1-4)GlcNAc(b1-3)Gal(b1-4)GlcNAc(b1-2)Man(a1-6)]Man(b1-4)GlcNAc(b1-4)GlcNAc
# Method in brief: as §1
# [36] = target: GlcNAc(b1-3)Gal(b1-4)GlcNAc(b1-3)Gal(b1-4)GlcNAc(b1-3)Gal(b1-4)GlcNAc(b1-3)Gal(b1-4)GlcNAc(b1-2)Man(a1-3)[GlcNAc(b1-3)Gal(b1-4)GlcNAc(b1-3)Gal(b1-4)GlcNAc(b1-3)Gal(b1-4)GlcNAc(b1-3)Gal(b1-4)GlcNAc(b1-2)Man(a1-6)]Man(b1-4)GlcNAc(b1-4)[Fuc(a1-6)]GlcNAc
# Method in brief: as §1
# [37] = target: GlcNAc(b1-3)Gal(b1-4)GlcNAc(b1-3)Gal(b1-4)GlcNAc(b1-3)Gal(b1-4)GlcNAc(b1-3)Gal(b1-4)GlcNAc(b1-2)[GlcNAc(b1-3)Gal(b1-4)GlcNAc(b1-3)Gal(b1-4)GlcNAc(b1-3)Gal(b1-4)GlcNAc(b1-3)Gal(b1-4)GlcNAc(b1-6)]Man(a1-6)[GlcNAc(b1-3)Gal(b1-4)GlcNAc(b1-3)Gal(b1-4)GlcNAc(b1-3)Gal(b1-4)GlcNAc(b1-3)Gal(b1-4)GlcNAc(b1-2)Man(a1-3)]Man(b1-4)GlcNAc(b1-4)[Fuc(a1-6)]GlcNAc
# Method in brief: as §1
# [38] = target: GlcNAc(b1-3)Gal(b1-4)GlcNAc(b1-3)[GlcNAc(b1-3)Gal(b1-4)GlcNAc(b1-3)]GalNAc
# Method in brief: as §1
# [39] = target: Kdn(a2-3)Gal(b1-4)GlcNAc
# Method in brief: as §1
# [40] = target: Man(a1-2)Man(a1-2)Man(a1-3)Man
# Method in brief: as §1
# [41] = target: Neu5Ac(a2-3)Gal(b1-3)GlcNAc(b1-3)Gal(b1-4)GlcNAc
# Method in brief: as §1
# [42] = target: Neu5Ac(a2-3)Gal(b1-3)GlcNAc(b1-3)GalNAc
# Method in brief: as §1
# [43] = target: Neu5Ac(a2-6)Gal(b1-4)GlcNAc(b1-2)Man
# Method in brief: as §1
# [44] = target: Neu5Ac(a2-6)Gal(b1-4)GlcNAc(b1-3)Gal(b1-4)GlcNAc
# Method in brief: as §1
# [45] = target: Neu5Ac(a2-8)Neu5Ac(a2-3)[Gal(b1-3)GalNAc(b1-4)]Gal(b1-4)Glc
# Method in brief: as §1
# [46] = target: Neu5Gc(b2-6)Gal(b1-4)GlcNAc
# Method in brief: as §1
binder,measurement,setting,value
B1,glycan array binding signal (z-score),[1],-0.318
same,glycan array binding signal (z-score),[2],-0.327
same,glycan array binding signal (z-score),[3],-0.558
same,glycan array binding signal (z-score),[4],0.048
same,glycan array binding signal (z-score),[5],2.91
same,glycan array binding signal (z-score),[6],-0.411
same,glycan array binding signal (z-score),[7],-0.132
same,glycan array binding signal (z-score),[8],-0.077
same,glycan array binding signal (z-score),[9],-0.278
same,glycan array binding signal (z-score),[10],0.105
same,glycan array binding signal (z-score),[11],-0.472
same,glycan array binding signal (z-score),[12],0.524
same,glycan array binding signal (z-score),[13],1.27
same,glycan array binding signal (z-score),[14],-0.438
same,glycan array binding signal (z-score),[15],0.215
same,glycan array binding signal (z-score),[16],0.004
same,glycan array binding signal (z-score),[17],-0.448
same,glycan array binding signal (z-score),[18],-0.198
same,glycan array binding signal (z-score),[19],10.7
same,glycan array binding signal (z-score),[20],-0.112
same,glycan array binding signal (z-score),[21],1.34
same,glycan array binding signal (z-score),[22],-0.367
same,glycan array binding signal (z-score),[23],0.357
same,glycan array binding signal (z-score),[24],-0.197
same,glycan array binding signal (z-score),[25],1.48
same,glycan array binding signal (z-score),[26],0.634
same,glycan array binding signal (z-score),[27],0.853
same,glycan array binding signal (z-score),[28],-0.442
same,glycan array binding signal (z-score),[29],0.088
same,glycan array binding signal (z-score),[30],3.49
same,glycan array binding signal (z-score),[31],-0.321
same,glycan array binding signal (z-score),[32],1.41
same,glycan array binding signal (z-score),[33],1.37
same,glycan array binding signal (z-score),[34],-0.08
same,glycan array binding signal (z-score),[35],-0.305
same,glycan array binding signal (z-score),[36],7.78
same,glycan array binding signal (z-score),[37],0.125
same,glycan array binding signal (z-score),[38],17.5
same,glycan array binding signal (z-score),[39],-0.467
same,glycan array binding signal (z-score),[40],-0.474
same,glycan array binding signal (z-score),[41],0.474
same,glycan array binding signal (z-score),[42],0.273
same,glycan array binding signal (z-score),[43],-0.409
same,glycan array binding signal (z-score),[44],-0.371
same,glycan array binding signal (z-score),[45],-0.007
same,glycan array binding signal (z-score),[46],-0.305
